Screening data (PubChem)
CHX counter: Cycloheximide Counterscreen for Small Molecule Inhibitors of Shiga Toxin | max response, % | 12% of 300,000 active | cell reporter, cycloheximide protein synthesis inhibition counterscreen | AID 2314, 2010; in the data active means max response mostly above about 13%, no sharp cut-off; inactive means mostly below about 14%; further: read at 38.3 µM for the half of the compounds with a filed dose
Pf growth 48h: Primary qHTS for delayed death inhibitors of the malarial parasite plastid, 48 hour incubation; Potency, µM (doses to about 28.7 µM), actives largely listed as inhibitors; 5.9% of 310,000 active; P. falciparum luciferase growth in erythrocytes, 48 h
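Cell-based growth assay: transgenic P. falciparum expressing firefly luciferase, cultured in red cells within RPMI 1640 containing 0.5% w/v Albumax, 24 mM bicarbonate and gentamycin. A drop in luciferase activity indicates inhibition.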
Shiga inhibitor: A qHTS for Small Molecule Inhibitors of Shiga Toxin; Vero cells, Shiga toxin protein synthesis inhibition reporter; inhibition, % at 38.7 µM; 9.2% of 290,000 active; in the data active means inhibition mostly above about 28%, no sharp cut-off; inactive means mostly below about 43%
NS1 function inh: qHTS Assay for Inhibitors of Influenza NS1 Protein Function | AID 2326, 2010 | 0.4% of 270,000 active | Potency, µM (doses to about 46.1 µM); calls by dose curve; further: actives are rising curves; nearly all actives have a fitted effect of over 50% in size
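Growth recovery, yeast-based: influenza A NS1 expressed in S. cerevisiae causes slow growth, and suppressors are detected by OD600. The parent strain without NS1 is used as positive control.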
Sm TGR inh: qHTS Assay for the Inhibitors of Schistosoma Mansoni Peroxiredoxins; Schistosoma mansoni thioredoxin glutathione reductase (TGR), Q962Y6; purified TGR, DTNB reduction, TNB absorbance 405 nm; 3% of 360,000 active; Potency, µM (top dose mostly 114 µM), actives largely listed as inhibitors; further: nearly all actives have a fitted effect of over 60% in size
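First, TGR (20 nM dispensed) and NADPH were mixed with compound. Second, a 15 min room-temperature incubation followed. Third, further NADPH and then DTNB were added to start the reaction. Finally, TNB absorbance was monitored kinetically.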
Pf growth 96h: Primary qHTS for delayed death inhibitors of the malarial parasite plastid, 96 hour incubation. 6.9% of 320,000 active. P. falciparum luciferase reporter growth, 96 h. Potency, µM (top dose mostly 28.7 µM), hits mostly inhibitors. AID 504834, 2011
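P. falciparum expressing integrated firefly luciferase grown in erythrocytes (2% hematocrit, 0.05% parasitemia final) with compounds for 96 hours at 37 C, 5% CO2. Growth inhibition read as loss of luminescence after adding luciferase detection reagent.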
Each line names hits and unclear results; the compound was inactive in the other large screens. Shown are actives, neighbours in structure and some others; about 21% of the full set was active somewhere. Unless noted, the call rests on the fitted dose curve; in most records, active means well fitted curve in the direction sought with a large enough effect; inconclusive means small, poorly fitted or top-dose-only effect, or another doubt; inactive means no such curve, though single readings can be large; an effect the other way counts as inactive or inconclusive.

O=C(NCC1CCCO1)c1ccc(-c2ccccc2Cl)o1 (stereo not given)	none (no result: CHX counter, Shiga inhibitor, NS1 function inh)
O=C1N=c2ccccc2=C1c1sc(=S)n(-c2ccc(O)cc2)c1O	Pf growth 96h inconclusive
COc1ccc(C(=O)N(Cc2ccco2)Cc2cccs2)c(O)c1	none (no result: Pf growth 96h)
CCN(CC)c1ccc(NC(=O)C2CC3CCC2C3)cc1 (stereo not given)	CHX counter 51, Shiga inhibitor 107
COc1ccc(Cc2nc3ccc(C(=O)N4CCCCC4CCO)cc3o2)cc1 (stereo not given)	Pf growth 96h 7.4µM
Cc1ccc(CNc2oc(-c3cccs3)nc2C#N)cc1	Pf growth 96h inconclusive
Cc1c(Cl)cccc1NC(=O)CSc1sc2c(O)cc(=O)[nH]c2c1C#N	Sm TGR inh inconclusive
COc1ccc(NC(=O)c2nc(SC)ncc2Cl)cc1	none
COCCNC(=O)C(c1ccc(F)cc1)N(CCOC)C(=O)CCC(=O)Nc1ccccn1 (stereo not given)	NS1 function inh inconclusive
N#Cc1ccc(-c2cn(-c3ccccc3)c3[n+]2CCCS3)cc1	Pf growth 48h inconclusive, Pf growth 96h inconclusive
Cc1nc(NC(=O)CN2CCC(O)(c3ccc(F)cc3)CC2)sc1C	CHX counter 17, Shiga inhibitor 47, NS1 function inh inconclusive
Cc1cc(C)c(C#N)c(SCC(O)COc2ccc(Br)cc2)n1 (stereo not given)	Pf growth 96h inconclusive
O=C(Cc1ccccc1F)Nc1cccc2cccnc12	CHX counter 24, Shiga inhibitor 29
CC(C)C[C@H](NC(=O)c1[nH]cnc1C(=O)N[C@@H](Cc1ccccc1)C(=O)OC(C)(C)C)C(=O)OC(C)(C)C	Pf growth 48h 9.3µM, Pf growth 96h inconclusive
COc1cc2c(cc1OC)C(COc1ccccc1OC)N(C(=O)c1ccco1)CC2 (stereo not given)	Pf growth 48h inconclusive, Sm TGR inh inconclusive, Pf growth 96h 6.6µM (no result: NS1 function inh)
Cc1cccc(OC(=O)CSc2nnc(CNC(=O)c3ccccc3)o2)c1C	none (no result: CHX counter, Pf growth 48h, Shiga inhibitor, NS1 function inh, Pf growth 96h)
COc1ccc(N=CC2=C(O)CCCC2=O)cc1	CHX counter 37, Shiga inhibitor 76
CN(c1ccccc1)c1nc(N)c([N+](=O)[O-])c(N2CCCCCC2)n1	CHX counter 21, Pf growth 48h inconclusive, Shiga inhibitor 56
COc1ccc(OC)c(-c2cc(C(=O)NCc3cccs3)no2)c1	Pf growth 48h inconclusive, Pf growth 96h inconclusive
Cc1cccc(CNC(=O)C(=O)Nc2ccccc2C)c1	none (no result: CHX counter, Pf growth 48h, Shiga inhibitor, NS1 function inh, Pf growth 96h)
CCc1ccc(C2c3[nH]c4ccccc4c3CCN2C(=O)c2cc(C)nn2C)cc1 (stereo not given)	Pf growth 48h inconclusive
COc1ccc(-c2cc(C(=O)Oc3ccc(Br)cc3)c3ccccc3n2)cc1	none (no result: CHX counter, Pf growth 48h, Shiga inhibitor, NS1 function inh, Pf growth 96h)
O=C(O)c1cnn(-c2nc(-c3ccc(Br)cc3)cs2)c1C(F)(F)F	CHX counter 45, Shiga inhibitor 53
CCCOc1ccc(C(=O)Nc2ccc3oc(-c4ccc5ccccc5c4)nc3c2)cc1	none (no result: CHX counter, Pf growth 48h, Shiga inhibitor, NS1 function inh, Pf growth 96h)
Cc1ccc(C)c(N(C(=O)CS(=O)CC(=O)Nc2ccc3c(c2)OCO3)C(C)C(=O)NC2CCCC2)c1 (stereo not given)	Pf growth 48h inconclusive
COc1cc2c(cc1OC)C(COc1ccccc1OC)N(C(=O)C(C)C)CC2 (stereo not given)	Pf growth 48h inconclusive, Pf growth 96h 10µM (no result: NS1 function inh)
CCS(=O)(=O)N1Cc2ccccc2CC1C(=O)NCCc1ccccc1 (stereo not given)	CHX counter 19
Cc1ccn(CCC(=O)N2CCc3ccccc32)n1	CHX counter 25
Cc1ccc(SCc2ccc(C(=O)NCc3ccncc3)cc2)cc1	none
O=C(NC1CCSc2ccccc21)c1cccc(S(=O)(=O)N2CCOCC2)c1 (stereo not given)	none (no result: CHX counter, Shiga inhibitor, NS1 function inh)
COc1cccc(N2CCN(c3ccc(S(=O)(=O)N4CCCC4)cc3)CC2)c1	Pf growth 96h inconclusive
CC(C)(C)c1ccc(C(=O)NC(=S)NCc2cccnc2)cc1	CHX counter 45.3, Shiga inhibitor active, Sm TGR inh inconclusive
COc1c(O)c(=O)n2c3ccccc3c3ccnc1c32	Pf growth 48h 10.4µM, Sm TGR inh 3.98µM, Pf growth 96h inconclusive (no result: CHX counter, Shiga inhibitor, NS1 function inh)
COc1ccc(C(=O)Nn2c(C)nc3ccccc3c2=O)c(OC)c1	Pf growth 96h 1.17µM
COc1ccc(N(C(=O)c2snc(C(N)=O)c2N)C(C(=O)NCc2ccccc2)c2ccc(O)cc2)cc1 (stereo not given)	none
CN1CCN(C(=O)C2=C[C@H](c3csc4ccccc34)C[C@H](OCCCCO)O2)CC1	Sm TGR inh 40µM
CCOc1ccccc1-c1nnc(SCc2ccc(Cl)cc2)o1	none (no result: CHX counter, Pf growth 48h, Shiga inhibitor, NS1 function inh, Pf growth 96h)
